Bioassay records from PubChem.
CF NFkB inh = inhibitors of PAF-induced NF-kB signaling, primary screen, cell-based, GFP fluorescence, uHTS; KKLEB NF-kB-GFP reporter, GFP fluorescence overnight; AID 588850, 2011; hit rate 0.86% among 360,000; inhibition, % at 5 µM;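 active = at least 50% inhibition at 5 µM, scaled per plate between neutral and stimulator controls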;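 also: PAF is a Pseudomonas aeruginosa culture filtrate used as stimulus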
Mdm2 MdmX PPI = inhibitors of human Mdm2-MdmX association, primary screen, cell-based, luminescence, split luciferase, SaOS-2, uHTS; Protein Mdm4 (Homo sapiens) + E3 ubiquitin-protein ligase Mdm2 (Homo sapiens), …; inhibition, % at 8 µM; hit rate 3% among 330,000; SaOS-2 split-luciferase Mdm2/MdmX complementation;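 active = inhibition of at least 50% at 8 µM in the primary screen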
Target sequence (O15151 whole entry, looked up): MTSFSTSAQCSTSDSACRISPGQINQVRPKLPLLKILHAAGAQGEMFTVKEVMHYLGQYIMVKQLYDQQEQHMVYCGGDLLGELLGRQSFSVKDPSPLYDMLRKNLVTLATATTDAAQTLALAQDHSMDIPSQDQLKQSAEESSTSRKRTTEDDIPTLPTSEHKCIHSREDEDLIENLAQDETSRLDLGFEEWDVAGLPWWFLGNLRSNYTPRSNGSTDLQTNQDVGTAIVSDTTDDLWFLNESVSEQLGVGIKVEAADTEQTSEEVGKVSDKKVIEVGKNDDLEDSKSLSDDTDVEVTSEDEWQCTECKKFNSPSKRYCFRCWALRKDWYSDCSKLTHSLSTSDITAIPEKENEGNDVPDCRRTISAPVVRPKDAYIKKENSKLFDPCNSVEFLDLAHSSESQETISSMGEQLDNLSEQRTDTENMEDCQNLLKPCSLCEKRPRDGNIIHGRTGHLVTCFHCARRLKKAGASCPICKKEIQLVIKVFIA
Target sequence (Q00987 whole entry, looked up): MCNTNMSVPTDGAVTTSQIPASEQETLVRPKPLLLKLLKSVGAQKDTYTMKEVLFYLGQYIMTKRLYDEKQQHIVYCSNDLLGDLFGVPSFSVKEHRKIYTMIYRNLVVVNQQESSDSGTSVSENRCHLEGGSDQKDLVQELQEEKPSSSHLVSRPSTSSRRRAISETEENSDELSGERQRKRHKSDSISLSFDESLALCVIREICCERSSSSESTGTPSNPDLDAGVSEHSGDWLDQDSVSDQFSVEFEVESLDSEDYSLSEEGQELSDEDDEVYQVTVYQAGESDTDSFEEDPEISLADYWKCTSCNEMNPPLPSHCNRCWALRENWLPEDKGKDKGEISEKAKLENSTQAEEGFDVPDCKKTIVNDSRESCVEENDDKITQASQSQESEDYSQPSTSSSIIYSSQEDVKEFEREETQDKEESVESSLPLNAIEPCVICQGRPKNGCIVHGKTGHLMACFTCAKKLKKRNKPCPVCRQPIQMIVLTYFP
ABHD5 PLIN5 PPI = ABHD5-PLIN5 interaction inhibitors, primary screen, cell lysate, split luciferase complementation, luminescence. Perilipin-5 (Homo sapiens) + 1-acylglycerol-3-phosphate O-acyltransferase ABHD5 (Homo …. Split G. princeps luciferase complementation, 4 h. inhibition, % at 4 µM. hit rate 0.78% among 360,000. AID 602281, 2012;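 active = inhibition above the mean inhibition across every tested compound plus 3 SD, cut at about 22% in these data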
Peg3 promoter = Peg3 promoter-driven luciferase inhibitors, primary screen, cell-based, HeLa, luciferase luminescence; HeLa PEG-Prom luciferase reporter, overnight; inhibition, % at 20 µM; hit rate 1.7% among 360,000;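 active = inhibition of at least 50% at 20 µM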
KKLEB cytotox = cytotoxicity in KKLEB CF airway cells, primary screen, cytotoxicity control for CF NF-kB inhibitor project, cell-based, uHTS, fluorescence assay plates. KKLEB CF airway cells viability, ATPlite luminescence, overnight; hits give low values; cells stimulated with P. aeruginosa culture filtrate. activity change (cytotoxicity), % at 5 µM. hit rate 0.36% among 360,000. AID 602141, 2011;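 active = corrected activity change at or below -50% at 5 µM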
HIF-2a inh = HIF-2a reporter inhibitors, primary screen, luminescence, 786-0 RCC cells; 786-0 RCC cells HIF-2a reporter, luciferase luminescence, overnight; inhibition, % at 18.8 µM; hit rate 0.72% among 360,000;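 active = inhibition of the luminescence signal of 40% or more relative to plate controls, in a single-dose primary screen at 18.75 µM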
Mdm2-MdmX conf = Mdm2-MdmX complex disruptors, retested hits, confirmation, luminescence, single concentration; shares compounds with Mdm2 MdmX PPI; Mdm2-MdmX binding, luminescent assay; inhibition, % at 8 µM; hit rate 55% among 10,000; AID 489028, 2010; in the data active = inhibition above about 40%
Full FLuc ctr = full-length luciferase signal inhibition, confirmation, counter-screen for Mdm2/MdmX interaction inhibitor project, cell-based, single concentration, SaOS-2. AID 504607, 2011. shares compounds with Mdm2 MdmX PPI. inhibition, % at 8 µM. SaOS-2 full-length luciferase counterscreen, luminescence. hit rate 77% among 6,200;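 active = mean inhibition at 8 µM reaching about 37%, which flags the compound as non-specific, limit read from the data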;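 also: p53-null SaOS-2 cells with luciferase driven by a doxycycline-inducible promoter; compound on cells about two nights before reading with doxycycline added after day one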
A number is an active result; - = inactive; . = not tested or not shown. The list is not random: actives were taken first. Their share in the collection is about 4.6%.

SMILES | CF NFkB inh | Mdm2 MdmX PPI | ABHD5 PLIN5 PPI | Peg3 promoter | KKLEB cytotox | HIF-2a inh | Mdm2-MdmX conf | Full FLuc ctr
CCOC1CCCc2oc(-c3ccc(N(C)C)cc3)c(C(=O)OC)c21 (stereo not drawn) | . | . | - | . | . | - | . | .
O=C(CNCCc1ccccc1)N1CCc2ccccc2C1 | - | - | - | - | - | - | . | .
CC(C)NC(=O)C1(C)CSCC(=O)N1C1CCN(Cc2ccccc2)CC1 (stereo not drawn) | . | . | - | . | . | - | . | .
CC(=O)OCCNc1cc(SC(C)C)c2nonc2c1[N+](=O)[O-] | - | - | - | - | - | - | . | .
O=C(CSc1nc(-c2ccco2)cc(C(F)(F)F)n1)Nc1ccc2c(c1)OCO2 | - | 61.9 | - | - | - | - | 64.6 | 43.9
COC(=O)/C(=C\c1ccc([N+](=O)[O-])o1)NC(=O)c1ccccc1 | - | - | - | - | - | - | . | .
O=C(Nc1ccc(OCC(F)(F)C(F)F)c(C(F)(F)F)c1)c1ccccc1O | - | 94.0 | - | - | -50.7 | - | 92.2 | -
CCOc1ccc(C(=O)Nc2cccc3ncccc23)cc1Cl | - | - | - | - | - | - | . | .
COc1cccc2sc(N(CCN(C)C)C(=O)c3ccc(S(=O)(=O)N4CCCC4)cc3)nc12 | - | - | - | - | - | - | . | .
Cc1ccc(NC(=O)c2cccc(S(=O)(=O)N3CCc4ccccc4C3)c2)nc1 | - | - | - | - | - | - | . | .
COc1cc2c3nnc(-c4ccc(F)cc4)c-3cn(Cc3ccc(C)cc3)c2cc1OC | - | 78.2 | - | 65.6 | - | - | 72.3 | 68.2
CCOc1cccc(/C=N/NC(=O)c2cc(C3CC3)[nH]n2)c1O | - | 59 | - | - | - | - | - | .
COc1ccc(C(=O)c2cnc3ccccc3c2-c2ccccc2)cc1 | - | 57 | - | - | - | - | - | .
COc1cc(OC)c2cc(C(=O)N/N=C/c3cccc(OC)c3O)[nH]c2c1 | - | 69 | - | 57 | - | - | 62 | -
CCCCCCCCN1C(=O)[C@H](CC(=O)NCC2CCCCC2)C[C@@]2(C(=O)OC)CCCCC=C12 | . | . | - | . | . | - | . | .
O=C(NC1CCOCC1)C1CCC(=O)N(Cc2ccc(Cl)cc2)C1 (stereo not drawn) | - | - | - | - | - | - | . | .
O=C(CCCCn1c(=O)c2ccccc2n(Cc2ccc(F)cc2Cl)c1=O)NCc1ccco1 | - | 54 | - | - | - | - | - | .
CCN(CC)CCn1c2c(c(SCC(=O)Nc3nc(C)cs3)nc1=O)CCC2 | - | 52 | - | - | - | - | - | .
COc1ccc(-c2csc(=NCCO)n2-c2ccccc2)cc1 | - | . | - | - | - | - | . | .
CCOc1ccc(-c2nnc(N3CCCCC3)c3ccccc23)cc1 | - | 62.2 | - | - | - | - | - | .
CC(C)c1ccc(/C=N/NC(=O)c2cc(-c3cccc([N+](=O)[O-])c3)n[nH]2)cc1 | - | 51 | - | - | - | - | - | .
Cc1cc(C)nc(/N=C(\N)Nc2ccc(OCCC(C)C)cc2)n1 | - | 66 | - | 107 | - | - | 49 | 53
CCc1ccc2[nH]c3nc(N/N=C/c4ccc(O)cc4O)nnc3c2c1 | - | 58 | - | - | - | - | 94 | -
O=C(CSc1nc(Cc2ccccc2)nc2ccccc12)Nc1nc2c(s1)CCCC2 | - | - | - | - | - | - | . | .
CC(=O)N1CCN(c2ccc(NC(=O)c3ccc4c(c3)OCO4)cc2)CC1 | - | - | - | - | - | - | . | .
SMILES | CF NFkB inh | Mdm2 MdmX PPI | ABHD5 PLIN5 PPI | Peg3 promoter | KKLEB cytotox | HIF-2a inh | Mdm2-MdmX conf | Full FLuc ctr
CN(C(=O)c1cccc(NC(=O)Cc2cccc(NC(=O)C3CCCN(C(=O)CCc4ccccc4)C3)c2)c1)C1CCC1 (stereo not drawn) | - | . | - | - | - | - | . | .
COC(=O)c1cc(=O)n(Cc2cccs2)c(=Nc2ccccc2)s1 | - | - | - | - | - | - | . | .
Cc1cccc(C)c1C(O)c1ncc(-c2ccccc2F)[nH]1 (stereo not drawn) | - | . | - | - | - | - | . | .
CCOC(=O)C1CCCN(C(=O)Cn2ncc3c([nH]c4ccccc43)c2=O)C1 (stereo not drawn) | - | - | - | - | - | - | . | .
CC12CC3CC1C(C(=O)O2)C3C(=O)O (stereo not drawn) | - | . | - | - | - | - | . | .
COc1ccc(NS(=O)(=O)c2cc(NC(=O)c3ccco3)ccc2N2CCCC2)cc1 | - | - | - | - | - | - | . | .
Cc1cc(C)n(-c2ccc(NC(=O)C3CCCCN3C(=O)c3ccoc3)cc2)n1 (stereo not drawn) | - | - | - | - | - | - | . | .
CC(=O)Nc1ccc2c(c1)n(C)c(=O)n2C | - | 65.6 | - | - | - | - | - | .
NC(=O)Cn1c(=O)n(CCc2ccccc2)c(=O)c2c3c(sc21)CCCC3 | - | 58.3 | - | - | - | - | - | .
COc1ccc2cc(C(=O)NCCCN3CCCC3=O)[nH]c2c1 | - | - | - | - | - | - | . | .
O=C1CN(C(=O)c2ccc(Cl)c(S(=O)(=O)N3CCc4ccccc43)c2)c2ccccc2N1 | - | 86 | - | - | - | - | 78 | 64
Cc1ccc2c(c1)C(c1ccc([N+](=O)[O-])cc1)=NNC(c1ccc(Br)cc1)=N2 | - | 71.4 | - | - | - | - | - | .
CC(C)(C)n1nnnc1C(c1cccs1)N(Cc1ccc(Cl)cc1)CC1CCCO1 (stereo not drawn) | - | 56 | - | - | - | - | 57 | 70
COC(=O)c1cc(C(=O)N2CCN(c3ccccc3OC)CC2)cc([N+](=O)[O-])c1 | - | 52 | - | - | - | - | 56 | 60
Nc1ncc(-c2nnnn2-c2ccc(Cl)cc2)c(-c2ccc(Cl)cc2)n1 | - | 57.0 | - | - | - | - | 68.0 | 45.7
COc1ccc(NS(=O)(=O)c2cc(NC(=O)c3ccc(=O)[nH]n3)ccc2N2CCOCC2)cc1 | - | - | - | - | - | - | . | .
COc1ccccc1N1CCN(S(=O)(=O)c2ccc(-c3cnc(C4CC4)o3)cc2)CC1 | - | - | - | - | - | - | . | .
Cc1[nH]c2ccccc2c1C(O)CN1CCN(c2cccc(C(F)(F)F)c2)CC1 (stereo not drawn) | - | 59 | - | - | - | - | - | .
N=C1S/C(=C\c2cn[nH]c2-c2ccc(F)cc2)C(=O)N1c1ccccc1F | 50 | - | - | - | - | - | . | .
